Among all 2,300 compounds or so, about 350 (15%) were called active. The rule behind the calls is not given here. These entries were drawn from the full list. Measured potencies and affinities stand elsewhere.
Assay: HepG2 cell cytotoxicity, dose response, cytotoxicity control for non-replicating M. tuberculosis project (AID 489018);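 note: HepG2 human liver cells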
Settings: series mostly up to 20 µM

SMILES	outcome
O=C(OCc1ccc(Cl)c(Cl)c1)c1ccccn1	inactive
O=C(Nc1sc2c(c1C(=O)O)CCCC2)c1ccc(F)cc1	inactive
O=C(c1ccc([N+](=O)[O-])o1)N1CCc2ccccc2C1	inactive
COc1cc2c(cc1OC)CN(C(=O)c1ccc([N+](=O)[O-])o1)CC2	inactive
O=C(Nc1sc2c(c1C(=O)O)CCCCC2)c1ccccc1F	inactive
COc1ccccc1NC(=O)c1ccc([N+](=O)[O-])o1	inactive
CCOC(=O)COc1ccc2c3c(c(=O)oc2c1C)CCC3	inactive
O=C(COC(=O)c1ccc(Cl)s1)c1ccc[nH]1	inactive
COc1ccccc1OCCNC(=O)c1cc([N+](=O)[O-])cc([N+](=O)[O-])c1	inactive
O=C(OCC(=O)N1CCN(c2ccccc2)CC1)c1ccc2ccccc2n1	inactive
O=C(OCC(=O)c1c[nH]c2ccccc12)c1ccc([N+](=O)[O-])s1	inactive
CCCCCC/C(=N/O)c1ccccn1	inactive
Cc1cccc2cc(C#N)c(NCCCn3ccnc3)nc12	inactive
c1ccc(-c2nc(NCCCn3ccnc3)c3ccccc3n2)cc1	inactive
CC(C)OC(=O)c1cc(C(=O)c2cc(Cl)ccc2O)coc1=N	inactive
O=C1NN(c2ccccc2)C(=O)/C1=C/c1ccc(Sc2ccc(Cl)cc2)o1	inactive
COC(=O)COc1ccc2c(-c3cccc([N+](=O)[O-])c3)cc(=O)oc2c1	inactive
Cc1cc(NC(=O)c2cc([N+](=O)[O-])cc([N+](=O)[O-])c2)no1	inactive
NC(=O)N/N=C\c1cc(Br)ccc1O	inactive
O=C(CCc1ccccc1)NC1C2CC3CC(C2)CC1C3 (stereo not given)	inactive
Cc1cc(C(=O)N/N=C/c2cccc(Cl)c2Cl)no1	inactive
C/C(=N\NC(=O)CCc1ccccc1)C1C(=O)c2ccccc2C1=O	inactive
CN1CC(=O)NC1=NC(=O)C12CC3CC(CC(C3)C1)C2	inactive

SMILES	outcome
O=C(NNC(=O)c1cnccn1)c1ccc(Cl)c(Cl)c1	inactive
Cn1cnc([N+](=O)[O-])c1Sc1ccc(Br)cc1	inactive
CCc1ccc(N2CCN(CCNC(=O)Nc3ccc(OC)cc3)CC2)cc1	inactive
O=c1c2c([N+](=O)[O-])cc([N+](=O)[O-])cc2nc2ccccn12	inactive
O=C(OCc1cccc([N+](=O)[O-])c1)c1ccc2ccccc2n1	inactive
CCOC(=O)C(=O)NC12CC3CC(CC(C3)C1)C2	inactive
O=C(CCCOc1ccccc1)OCn1nnc2ccccc2c1=O	inactive
COc1ccc(NC(=O)Nc2ccc(O)c3ccccc23)cc1	inactive
CCOc1ccc2ccccc2c1/C=N/NC(=O)c1ccncc1	inactive
CCS(=O)(=O)c1ncc(Cl)c(C(=O)Nc2ccc(S(=O)(=O)N(C)c3ccccc3)cc2)n1	inactive
CCOC(=O)c1c(NC(=O)COC(=O)c2ccccn2)sc2c1CCC2	inactive
Clc1ccc(OCCOCCN2CCc3ccccc3C2)c(Cl)c1	inactive
CC(C)OC(=O)C(C)Oc1ccc(C(=O)NCCc2ccccc2)cc1 (stereo not given)	inactive
CC1(C)OC(c2ccccc2)=C/C(=C\C=N\NC(=O)c2ccncc2)O1	inactive
CN(C)CCC(=O)N1c2ccccc2Sc2ccc(Cl)cc21	inactive
Cc1ccc2nc(N(CCCN(C)C)C(=O)c3ccc4c(c3)CCCC4)sc2c1	inactive
CCc1ccc(OCC(=O)NNC(=O)c2cnccn2)c(Br)c1	inactive
O=C(N/N=C\c1ccc(Cl)s1)C1COc2ccccc2O1 (stereo not given)	inactive
Clc1ccc(N=c2ssnc2Cl)nc1	inactive
S=C1SCN(Cc2ccco2)CN1Cc1ccco1	inactive
CN(C)S(=O)(=O)c1ccc(C(=O)Oc2ccccc2)cc1	inactive
CCC(C)[C@H]1CN=C(N)N1CCc1cccc2ccccc12 (stereo not given in full)	inactive
Cc1cc(-c2c(C)[nH]n(-c3ccccc3)c2=O)n[nH]1	inactive

SMILES	outcome
COc1ccc2oc(=O)c(/C(C)=N/NC(=O)c3ccncc3)cc2c1	inactive
C/C(=N\Nc1nc2ccccc2nc1C)c1ccccc1O	inactive
N=c1oc2ccc(Cl)cc2cc1C(=O)NC1CCCCCC1	inactive
O=C(Oc1ccc(F)cc1)c1ccc2c(=O)n3c(nc2c1)CCC3	inactive
Cc1ccc(-c2nnc(SCC#CCOC(=O)c3ccco3)o2)cc1	inactive
CCOC(=O)C1=C(C)C/C(=N\NC(=O)c2ccccc2O)CC1	inactive
Cc1cc(C)nc(Sc2ncnc(N)c2[N+](=O)[O-])n1	inactive
Oc1ccccc1-c1nnc(COc2ccccc2)o1	inactive
CC(C)N1CCc2c(sc(NC(=O)CCS(=O)(=O)c3ccccc3)c2C#N)C1	inactive
CNC(=O)COC(=O)c1ccc(-c2nc3ccccc3s2)s1	inactive
CCCCNC(=O)Nc1nnc(-c2ccc(OCC)cc2)o1	inactive
Cc1ccc(CCC(=O)Nc2ccc(C)c(C)c2)o1	inactive
Cc1ccc(C(=O)Nc2nnc(C3=COCCO3)o2)cc1C	inactive
C/C(=C\C(=O)c1ccc(Br)cc1)NNC(=O)c1ccccc1	inactive
Cc1n[nH]c(=S)n1/N=C/c1ccc(OCc2ccc(Cl)cc2Cl)cc1	inactive
CC(C)(C)c1csc(NC(=O)c2ccccc2O)n1	inactive
O=C(O)c1ccccc1-c1ccccc1C(=O)Nc1nc2ccccc2s1	inactive
Cc1ccc2c(c1)C(=O)C(=O)N2CCCOc1ccccc1	inactive
CCCn1c(NC(=O)c2ccc([N+](=O)[O-])o2)nc2ccccc21	inactive
COC(=O)c1ccc(C(=O)NC2CCCc3c2cnn3-c2cc(F)cc(F)c2)nc1 (stereo not given)	inactive
O=C(COC(=O)c1cccc(C(F)(F)F)c1)NCc1ccccc1	inactive
COC(=O)C1=C(C)N(CC2CC2)C(=NCc2cccc(Cl)c2)N[C@H]1c1ccccc1	inactive
CCOC(=O)COc1cc(N)c(Cl)cc1Cl	inactive

SMILES	outcome
CC(C)C1O/C(=N/C(=O)Nc2ccc(Cl)c(Cl)c2)NC1=O (stereo not given)	inactive
O=c1c2ccccc2sn1-c1ccccc1	inactive
COC(=O)COc1ccc2cc(-c3ccc(OC)cc3)c(=O)oc2c1	inactive
CC(C)(C)NC(=O)C(=O)NNC(=O)c1ccc(C(C)(C)C)cc1	inactive
C#CCSc1nnc(-c2cccc3ccccc23)o1	inactive
N#Cc1ccc(COC(=O)CCc2c[nH]c3ccccc23)cc1	inactive
O=C(COC(=O)CCc1c[nH]c2ccccc12)NCc1ccc2c(c1)OCO2	inactive
O=C(COC(=O)CCc1c[nH]c2ccccc12)NCc1ccc(Cl)cc1	inactive
COc1ccc(OC(=O)CCc2c[nH]c3ccccc23)cc1	inactive
CCc1ccc(NC(=O)C(=O)NNC(=O)COc2cccc(OC)c2)cc1	inactive
O=C(NNc1nc2cc3c(cc2s1)OCCO3)c1ccccc1	inactive
O=[N+]([O-])c1ccc(CNc2cccc(Cl)c2)s1	inactive
CC1=NN(C(=O)c2csc(C)c2C)C(O)(C(F)(F)F)C1 (stereo not given)	inactive
CCOCC(=O)Nc1nc2ccc(C)cc2s1	inactive
CCN(CC)CCSc1nnc2c3cc(C)ccc3n(Cc3ccccc3)c2n1	inactive
O=C(Nc1nc2ccccc2n1CCN1CCCC1)C1CCCCC1	inactive
O=C(Nc1nc2ccccc2n1CCN1CCCC1)c1ccc(Cl)cc1	inactive
Cc1cccc(NC(=O)COC(=O)CCc2c[nH]c3ccccc23)c1	inactive
O=C(COC(=O)c1ccccc1Cl)NCCC1=CCCCC1	inactive
O=c1cc2[nH]c3ccccc3c(=O)n2nc1-c1ccccc1	inactive
CC1CC(C)CN(C(=O)COC(=O)c2ccc([N+](=O)[O-])o2)C1 (stereo not given)	inactive
COc1ccc(CCCC(=O)NCc2ccccc2)cc1C	inactive
COc1ccc(S(=O)(=O)NCc2ccc3c(c2)cc(C)n3C)cc1	inactive

SMILES	outcome
COC(=O)COc1ccc2c(-c3ccc(OC)cc3)cc(=O)oc2c1	inactive
C=C1CCC[C@]2(C)C[C@H]3OC(=O)C(CNC(C)CCCC(C)C)[C@H]3CC12 (stereo not given in full)	inactive
O=C(Oc1ccccc1Cl)c1ccc2c(=O)n3c(nc2c1)CCC3	inactive
CC(/C=C/c1cccc([N+](=O)[O-])c1)=N\NC(=O)c1ccncc1	inactive
COC(=O)COc1cccc(/C=N/NC(=O)CCSc2ccccc2)c1	inactive
CC(/C=C/c1ccccc1)=N\NC(=O)c1ccc2c(c1)OCCO2	inactive
O=C(N/N=C\c1ccccc1OCc1ccccc1)c1ccco1	inactive
Cc1occc1C(=O)N/N=C/c1ccc[nH]1	inactive
O=C(N/N=C/c1ccc[nH]1)c1ccc2c(c1)OCO2	inactive
Cc1occc1C(=O)N/N=C/C(Br)=C\c1ccccc1	inactive
C/C(=N\NC(=O)c1cccs1)c1ccc2c(c1)OCO2	inactive
C/C(Cn1nnc([N+](=O)[O-])n1)=N\NC(=O)c1ccncc1	inactive
COC(=O)CN(C#N)c1nc(SC)nc(N(C)C)n1	inactive
O=C1CCC/C(=N/Nc2ccc(Cl)cc2)C1	inactive
CCOCCOC(=O)c1ccc(NC(=O)C2COc3ccccc3O2)cc1 (stereo not given)	inactive
Cc1ccc(C)c(NC(=O)c2cc([N+](=O)[O-])cc([N+](=O)[O-])c2)c1	inactive
Cc1cc(Cl)ccc1OC(C)C(=O)Nc1ccc([N+](=O)[O-])cn1 (stereo not given)	inactive
O=C(CCc1ccc(Oc2cc([N+](=O)[O-])cc([N+](=O)[O-])c2)cc1)N1CCCCC1	inactive
Cc1ccccc1-n1ncc2c([N+](=O)[O-])cc([N+](=O)[O-])cc21	inactive
Cc1cc(C)n(C(=O)c2ccc([N+](=O)[O-])cc2[N+](=O)[O-])n1	inactive
N/C(=N/OC(=O)c1ccccc1Cl)c1ncc([N+](=O)[O-])s1	inactive
COc1ccc(OC)c(NC(=O)C(=O)NNC(=O)C23CC4CC(CC(C4)C2)C3)c1	inactive
Brc1ccc(-c2ccc(CNCc3ccccn3)o2)cc1	inactive

Source: PubChem BioAssay AID489018 (Southern Research Specialized Biocontainment Screening …, 2010)
